Assays:
Conditions in all cases: concentration: 1 μM, replicates: in singlicate; n = 1
[1] = system: BLK
[2] = system: BMPR1A
[3] = system: BMPR1B
[4] = system: BMPR2
[5] = system: BMX
[6] = system: BRAF
[7] = system: T1, BRK
T1 construct: gene PTK6

[8] = system: BRSK1
[9] = system: BRSK2
[10] = system: BTK
[11] = system: BUB1
[12] = system: CAMK1B
[13] = system: CAMK1D
[14] = system: CAMK1G
[15] = system: CAMK1
[16] = system: CAMK2A
[17] = system: CAMK2B
[18] = system: CAMK2D
[19] = system: CAMK2G
[20] = system: CAMK4
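Note: KINOMEscan kinase panel screen.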

Row | SMILES | %Inh [1] [%] | %Inh [2] [%] | %Inh [3] [%] | %Inh [4] [%] | %Inh [5] [%] | %Inh [6] [%] | %Inh [7] [%] | %Inh [8] [%] | %Inh [9] [%] | %Inh [10] [%] | %Inh [11] [%] | %Inh [12] [%] | %Inh [13] [%] | %Inh [14] [%] | %Inh [15] [%] | %Inh [16] [%] | %Inh [17] [%] | %Inh [18] [%] | %Inh [19] [%] | %Inh [20] [%]
1 | NS(=O)(=O)CCc1cccc(Nc2nccc(-c3c(-c4cccc(NC(=O)c5c(F)cccc5F)c4)nn4ccccc34)n2)c1 [GSK336735] | 99.7 | 0 | 0 | 0 | 94.6 | 89 | 96 | 8 | 20 | 94.6 | 77 | 0 | 29 | 0 | 53 | 0 | 0 | 4 | 14 | 0
2 | Fc1ccc(-c2ncn(CCCN3CCOCC3)c2-c2cccnc2)cc1 [SB-211743] | 16 | 0 | 0 | 16 | 0 | 2 | 0 | 0 | 4 | 0 | 4 | 0 | 0 | 0 | 0 | 0 | 0 | 0 | 0 | 14
3 | C[C@@H](Oc1cc(-n2cnc3ccc(NC(=O)NC(C)(C)C)cc32)sc1C(N)=O)c1ccccc1Cl [GSK346294] | 0 | 0 | 0 | 5 | 22 | 0 | 17 | 10 | 15 | 6 | 35 | 32 | 19 | 2 | 11 | 9 | 0 | 18 | 23 | 3
4 | Cc1nnc(-c2ccc3ncc(-c4ccc(S(C)=O)cc4)n3c2)o1 (stereo not drawn) | 0 | 9 | 16 | 18 | 0 | 62 | 14 | 14 | 0 | 24 | 16 | 6 | 0 | 26 | 0 | 0 | 0 | 25 | 27 | 0
5 | CNc1ncnc2[nH]ncc12 [SKF-18355] | 0 | 6 | 0 | 35 | 0 | 11 | 0 | 0 | 0 | 0 | 20 | 0 | 0 | 0 | 0 | 0 | 0 | 0 | 0 | 0
6 | Cc1cn2c(=O)cc(N3CCOCC3)nc2n1Cc1cccc(Cl)c1Cl [GSK2334006] | 37 | 19 | 0 | 0 | 10 | 15 | 5 | 14 | 0 | 0 | 4 | 40 | 14 | 30 | 12 | 0 | 0 | 10 | 32 | 0
7 | COc1ccc(CNC(=O)NC2CCN(c3ccnc(Nc4ccc(OC)cc4)n3)C2)cc1 (stereo not drawn) [GSK1379727] | 43 | 0 | 0 | 30 | 6 | 0 | 9 | 0 | 0 | 12 | 56 | 47 | 21 | 0 | 18 | 0 | 0 | 0 | 8 | 0
8 | NS(=O)(=O)c1cccc(-c2ccc3nccc(-c4cccc(S(N)(=O)=O)c4)c3c2)c1 [GW867253] | 0 | 0 | 3 | 33 | 0 | 0 | 0 | 0 | 5 | 0 | 17 | 0 | 0 | 0 | 0 | 0 | 0 | 0 | 0 | 0
9 | CC(C)Oc1ccc2c(-c3ccnc(Nc4ccc(N5CCN(C)CC5)cc4)n3)cnn2n1 [GW696155] | 23 | 0 | 90.5 | 19 | 4 | 43 | 6 | 0 | 0 | 20 | 99.4 | 96.3 | 97.8 | 56 | 71 | 44 | 31 | 54 | 48 | 0

Source: article PMC5540273 (PLoS ONE, 2017)
